Here are results for ten compounds from PubChem BioAssay (NCATS).

SMILES strings stand for the structures. Values without a mark were called inactive. Inconclusive results are not listed. Calls of active or inactive are those of the source. Unless noted, calls come from the whole dose curve; as a rule, active = well fitted curve in the direction sought with a large enough effect; inconclusive = small, poorly fitted or top-dose-only effect, or another doubt; inactive = no such curve, though single readings can be large; an effect the other way counts as inactive or inconclusive.

Assay [1] in a line: qHTS assay for measurement of the activity of small molecule inhibitors on Zika virus induced Caspase-3 activity in human iPSC derived neural progenitor cells (hNPCs) (AID 1224857). Note: nearly all actives have a fitted effect of over 65% in size. The essentials: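 Pretreat hNPCs with compound 1 h; infect ZIKV 2 FFU/cell; 6 h 37 C, 5% CO2; Caspase-Glo 3/7, 30 min RT; luminescence; normalize to no-virus and virus-only wells.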
Background: Quantitative high-throughput screening tests each substance at several concentrations.

The nature of assay [2]: qHTS assay for measurement of the activity of small molecule inhibitors on Zika virus induced Caspase-3 activity in human astrocytoma cells (AID 1224859). The essentials:
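Human SNB-19 astrocytoma cells in RPMI 1640 with 10% FBS receive compound one hour ahead of Zika virus at 2 FFU/cell. After 6 h infection, caspase-3/7 activity is detected by Caspase-Glo luminescence.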

Assay [3] is described as follows: qHTS assay to identify small molecule inhibitors of chordoma cells - UCH-1 (AID 1259355). Note: nearly all actives have a fitted effect of over 55% in size. Note: potency is the fitted concentration of half-maximal effect; series mostly up to about 46 µM. The essentials:
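Screening used approved and investigational drugs in 15-point titration against 800 seeded cells per well. A fixed combination of auranofin with camptothecin, doxorubicin, rubitecan and topotecan followed compound addition, and growth was scored by CellTiter-Glo after 48hr.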

A short description of assay [4]: qHTS assay to identify small molecule inhibitors of chordoma cells - UCH-2 (AID 1259356). Note: potency is the fitted concentration of half-maximal effect.
Assay [5] can be described thus: P-glycoprotein substrates identified in KB-8-5-11 adenocarcinoma cell line, qHTS therapeutic library screen (AID 1346987). Note: nearly all actives have a fitted effect of over 65% in size. Note: potency is the fitted concentration of half-maximal effect. The essentials:
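Compounds are pinned in dose-response onto KB-8-5-11 cells (500 cells/well, colchicine-free medium) and left 72 h at 37 degree C. CellTiter-Glo luminescence then yields AC50 values.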

Assay [6] can be described thus: Natriuretic polypeptide receptor (hNpr1) antagonism - Pilot counterscreen GloSensor control cell line (AID 1347045; calls by dose curve; note: series mostly up to about 38 µM). The essentials: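 Control counterscreen: luciferase cGMP-biosensor HEK293 cells (no Npr1) received compound for 30 min at room temperature after GloSensor substrate loading. Luminescence was measured before and 20 min after soluble guanylyl cyclase activation by 50 uM nitroprusside.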
On the technique in general: The purpose of a counterscreen is to sort out artefacts and off-target activity.

Assay [7] has as its target Atrial natriuretic peptide receptor 1 (Homo sapiens) (UniProt P16066). The assay can be described thus: Natriuretic polypeptide receptor (hNpr1) antagonism - Pilot screen (AID 1347049; calls by dose curve;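 note: agonist-evoked cGMP luminescence read 20 min after hNppA addition; series mostly up to about 58 µM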). The essentials:
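cGMP-sensor HEK293/hNpr1 cells, 1500/well, plated overnight at 37C. 2% GloSensor reagent, 2 h RT. Compound (23 nL pin transfer) 30 min RT, baseline luminescence pre-read. 0.1 nM hNppA, 20 min RT, post-read.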

Assay [8] concerns the target Atrial natriuretic peptide receptor 2 (Homo sapiens) (UniProt P20594). Kind of assay: Natriuretic polypeptide receptor (hNpr2) antagonism - Pilot subtype selectivity assay (AID 1347050; calls by dose curve; note: potency is the fitted concentration of half-maximal effect). The method in brief:
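Luminescence from a genetically encoded cGMP luciferase biosensor in hNpr2-expressing HEK293 cells is read before and 20 min after adding 1 nM hNppC. Test compounds, in interplate 1:5 titrations, are added 30-50 min ahead of the agonist.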

The nature of assay [9]: NS1 protein of Zika virus - qHTS assay to identify small molecule inhibitors in human HEK 293 cells (AID 1347053). Note: series mostly up to about 46 µM; nearly all actives have a fitted effect of over 55% in size. The essentials:
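In this cell-based screen, HEK 293 cultures received compound for one hour before Zika MR766 at MOI = 0.5. NS1 was quantified 24 hours later by TR-FRET, normalized to virus-free wells and infected wells.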

In assay [10] the target is T1, Tyrosine-protein phosphatase non-receptor type substrate 1 (Homo sapiens) + Leukocyte surface antigen CD47 (Homo sapiens) (UniProt P78324+Q08722). The assay can be described thus: CD47-SIRPalpha protein protein interaction - HTRF assay qHTS validation (AID 1347058; active = well fitted curve in the direction sought with a large enough effect in the signal ratio, not every such curve was filed as active; the % refers to the signal ratio; note: series mostly up to about 38 µM). The method in brief:
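Soluble extracellular domains (6His-CD47, Avi-tag-biotinylated SIRPalpha) in PBS pH 7.4 with 0.05% IGEPAL CA-630. Compounds were preincubated 30 min at RT with CD47 and anti-His-Eu, then SIRPalpha and SAV-XL665 were added. TR-FRET 665/615 ratio.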

Assay [11] addresses T1, Tyrosine-protein phosphatase non-receptor type substrate 1 (Homo sapiens) + Leukocyte surface antigen CD47 (Homo sapiens). Kind of assay: CD47-SIRPalpha protein protein interaction - Alpha assay qHTS validation (AID 1347059).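 Note: bead proximity luminescence from CD47 binding SIRPalpha after compound preincubation with SIRPalpha.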 Note: potency is the fitted concentration of half-maximal effect. The method in brief: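 SIRPalpha-biotin 25 nM + cpd, 30 min RT, dark; add CD47-His 12.5 nM, 30 min; add Ni-NTA/SAV beads 10 ug/mL, 30 min; AlphaScreen. Buffer PBS pH 7.4 + 0.05% IGEPAL CA-630. Non-biotinylated SIRPalpha as control inhibitor.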

The target of assay [12] is Parathyroid hormone/parathyroid hormone-related peptide receptor (Homo sapiens) (UniProt Q03431). The assay can be described thus: qHTS for PTHR1 Agonists: Optimization Screen against the NCGC LOPAC library (AID 1347079).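 Note: GloSensor cAMP luminescence in HEK-293 GP2 cells expressing human PTHR1 with IBMX.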 The method in brief: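 HEK-293 GP2 cells, PTHR1 + GloSensor cAMP; 3000 cells/well, o/n. Luciferin + IBMX 0.5mM each (stock), 1 hr 37C. Cpd titration, 1 hr 37C. Lum after 15 min RT. Ctrl M-PTH(1-15) top 10uM.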
Chain of Parathyroid hormone/parathyroid hormone-related peptide receptor (Homo sapiens) (Q03431 whole entry, looked up): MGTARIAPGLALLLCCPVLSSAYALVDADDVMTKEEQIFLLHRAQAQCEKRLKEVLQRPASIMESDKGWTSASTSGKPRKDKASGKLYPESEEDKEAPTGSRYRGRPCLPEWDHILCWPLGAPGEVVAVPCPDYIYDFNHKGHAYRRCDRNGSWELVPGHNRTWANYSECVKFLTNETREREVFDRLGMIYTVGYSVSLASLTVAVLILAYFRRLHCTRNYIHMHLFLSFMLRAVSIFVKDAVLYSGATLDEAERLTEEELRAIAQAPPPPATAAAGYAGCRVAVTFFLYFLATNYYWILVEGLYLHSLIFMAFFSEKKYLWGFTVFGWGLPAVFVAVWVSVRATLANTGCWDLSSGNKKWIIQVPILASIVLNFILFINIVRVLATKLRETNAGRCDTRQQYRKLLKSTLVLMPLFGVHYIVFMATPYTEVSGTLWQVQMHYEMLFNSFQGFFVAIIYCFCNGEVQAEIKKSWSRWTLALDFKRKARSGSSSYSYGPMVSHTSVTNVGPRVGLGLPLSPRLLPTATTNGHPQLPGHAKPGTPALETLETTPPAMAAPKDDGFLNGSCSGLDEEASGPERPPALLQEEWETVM

Assay [13] in a line: qHTS of pediatric cancer cell lines to identify multiple opportunities for drug repurposing: Primary screen for DAOY cells (AID 1347090). Note: nearly all actives have a fitted effect of over 55% in size. Note: potency is the fitted concentration of half-maximal effect. The method in brief:
(§1)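 Viability measured as metabolically active cells via CellTiter-Glo luminescence following 48 hours of compound exposure, 11-point dilutions in confirmatory testing. 500-1,000 cells/well plated 5 hours before dosing; controls were DMSO and 2.3 µM bortezomib.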

Assay [14] in a line: qHTS of pediatric cancer cell lines to identify multiple opportunities for drug repurposing: Primary screen for SJ-GBM2 cells (AID 1347091). The method in brief: as §1
In assay [15] the target is T1, Tyrosine-protein phosphatase non-receptor type substrate 1 (Homo sapiens) + Leukocyte surface antigen CD47 (Homo sapiens). The assay can be described thus: CD47-SIRPalpha protein protein interaction - LANCE assay qHTS validation (AID 1347057; active = well fitted curve in the direction sought with a large enough effect in the signal ratio, with a control signal flat, not every such curve was filed as active; the % refers to the signal ratio; note: series mostly up to about 38 µM). The essentials: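 Inhibition of soluble CD47/SIRPalpha ectodomain association by titrated compounds, measured as 665/615 nm time-resolved FRET ratio after sequential 30 min room-temperature incubations.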

Assay [16] in a line: qHTS of pediatric cancer cell lines to identify multiple opportunities for drug repurposing: Primary screen for TC32 cells (AID 1347089). Note: nearly all actives have a fitted effect of over 60% in size. The essentials:
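Luminescent CellTiter-Glo read-out of metabolically active TC32 cells after 48 h compound exposure. Primary: MIPE 11-point, 0.78 nM–46 µM; NPC 8-point, 0.59 nM–46 µM. Confirmatory: 11-point dilutions.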

T1 sequence (P78324 whole entry, looked up, the tested form may be a part): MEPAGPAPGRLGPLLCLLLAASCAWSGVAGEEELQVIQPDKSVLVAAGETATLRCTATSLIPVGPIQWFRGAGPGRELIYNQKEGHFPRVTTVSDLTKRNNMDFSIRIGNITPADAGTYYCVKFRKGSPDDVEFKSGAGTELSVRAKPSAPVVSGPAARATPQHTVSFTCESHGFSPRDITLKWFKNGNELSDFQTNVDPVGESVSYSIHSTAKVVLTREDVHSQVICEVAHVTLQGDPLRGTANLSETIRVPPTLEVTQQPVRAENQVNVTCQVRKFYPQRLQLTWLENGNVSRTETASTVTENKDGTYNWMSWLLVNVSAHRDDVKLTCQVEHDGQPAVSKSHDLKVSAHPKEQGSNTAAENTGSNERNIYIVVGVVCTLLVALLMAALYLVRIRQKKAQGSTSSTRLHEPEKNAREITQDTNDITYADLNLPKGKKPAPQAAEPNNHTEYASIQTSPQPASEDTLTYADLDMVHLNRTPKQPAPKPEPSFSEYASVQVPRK
T1 sequence (Q08722 whole entry, looked up, the tested form may be a part): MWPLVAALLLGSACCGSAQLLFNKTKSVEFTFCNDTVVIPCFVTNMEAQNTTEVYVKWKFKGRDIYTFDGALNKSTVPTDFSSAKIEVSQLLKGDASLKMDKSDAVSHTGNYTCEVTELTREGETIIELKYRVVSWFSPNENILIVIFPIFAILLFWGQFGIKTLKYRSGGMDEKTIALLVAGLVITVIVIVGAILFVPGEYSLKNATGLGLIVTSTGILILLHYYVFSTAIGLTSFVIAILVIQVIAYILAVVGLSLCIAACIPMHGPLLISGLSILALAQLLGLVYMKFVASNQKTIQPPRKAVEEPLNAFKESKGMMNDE
Chain of Atrial natriuretic peptide receptor 1 (Homo sapiens) (P16066 whole entry, looked up): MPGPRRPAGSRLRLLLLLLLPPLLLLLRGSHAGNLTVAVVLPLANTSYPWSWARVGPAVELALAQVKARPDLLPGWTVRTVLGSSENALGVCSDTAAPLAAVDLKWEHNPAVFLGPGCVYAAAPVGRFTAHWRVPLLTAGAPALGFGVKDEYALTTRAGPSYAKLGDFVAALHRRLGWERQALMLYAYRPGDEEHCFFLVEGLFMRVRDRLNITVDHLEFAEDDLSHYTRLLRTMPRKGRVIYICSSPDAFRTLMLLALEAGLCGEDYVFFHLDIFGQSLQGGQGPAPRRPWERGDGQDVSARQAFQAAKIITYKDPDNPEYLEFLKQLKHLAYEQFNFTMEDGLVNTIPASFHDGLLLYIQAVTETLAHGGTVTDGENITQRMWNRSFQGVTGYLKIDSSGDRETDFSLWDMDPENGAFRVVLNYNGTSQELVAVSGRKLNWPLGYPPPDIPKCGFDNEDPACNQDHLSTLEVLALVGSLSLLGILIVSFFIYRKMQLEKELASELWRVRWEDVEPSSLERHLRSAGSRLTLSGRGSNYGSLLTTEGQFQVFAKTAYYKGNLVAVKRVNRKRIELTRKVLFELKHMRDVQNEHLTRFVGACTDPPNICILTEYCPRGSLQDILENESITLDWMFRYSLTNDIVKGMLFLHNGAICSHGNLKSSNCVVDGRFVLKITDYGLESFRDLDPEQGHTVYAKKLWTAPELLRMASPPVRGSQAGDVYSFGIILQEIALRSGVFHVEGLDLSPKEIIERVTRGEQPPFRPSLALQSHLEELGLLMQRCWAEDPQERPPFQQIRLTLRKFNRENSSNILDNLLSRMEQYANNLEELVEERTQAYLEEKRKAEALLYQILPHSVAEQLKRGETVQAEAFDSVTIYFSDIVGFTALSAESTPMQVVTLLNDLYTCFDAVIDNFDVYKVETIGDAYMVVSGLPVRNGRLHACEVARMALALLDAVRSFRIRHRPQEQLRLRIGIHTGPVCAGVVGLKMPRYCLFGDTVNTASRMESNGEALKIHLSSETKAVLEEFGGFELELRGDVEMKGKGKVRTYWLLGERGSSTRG
Chain of Atrial natriuretic peptide receptor 2 (Homo sapiens) (P20594 whole entry, looked up): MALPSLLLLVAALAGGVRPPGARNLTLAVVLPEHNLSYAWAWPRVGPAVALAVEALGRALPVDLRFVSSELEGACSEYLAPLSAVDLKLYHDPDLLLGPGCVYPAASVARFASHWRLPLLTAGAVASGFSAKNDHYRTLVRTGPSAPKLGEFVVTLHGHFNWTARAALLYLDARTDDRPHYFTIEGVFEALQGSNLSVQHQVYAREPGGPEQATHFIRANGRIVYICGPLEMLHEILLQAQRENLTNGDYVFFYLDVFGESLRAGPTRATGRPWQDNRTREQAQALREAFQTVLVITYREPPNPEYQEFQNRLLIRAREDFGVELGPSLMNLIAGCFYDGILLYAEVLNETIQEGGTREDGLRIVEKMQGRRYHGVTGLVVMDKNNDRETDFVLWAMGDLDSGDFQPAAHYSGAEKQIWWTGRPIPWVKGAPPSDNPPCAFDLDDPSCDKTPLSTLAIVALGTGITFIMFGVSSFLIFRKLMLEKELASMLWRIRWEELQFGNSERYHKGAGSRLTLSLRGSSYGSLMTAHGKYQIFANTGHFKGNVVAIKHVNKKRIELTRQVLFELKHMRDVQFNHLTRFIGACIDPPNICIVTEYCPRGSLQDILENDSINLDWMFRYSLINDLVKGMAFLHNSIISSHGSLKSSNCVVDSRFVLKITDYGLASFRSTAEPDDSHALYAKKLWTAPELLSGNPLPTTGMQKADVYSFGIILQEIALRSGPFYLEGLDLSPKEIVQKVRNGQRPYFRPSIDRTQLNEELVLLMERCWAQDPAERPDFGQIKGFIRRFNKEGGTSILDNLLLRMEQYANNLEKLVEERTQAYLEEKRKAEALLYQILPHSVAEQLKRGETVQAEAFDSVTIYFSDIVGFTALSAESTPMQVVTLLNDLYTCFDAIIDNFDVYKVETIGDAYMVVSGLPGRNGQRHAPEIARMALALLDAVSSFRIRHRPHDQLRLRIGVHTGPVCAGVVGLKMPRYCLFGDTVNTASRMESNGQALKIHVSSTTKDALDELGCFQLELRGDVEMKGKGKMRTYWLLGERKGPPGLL

As for `CC(=O)Nc1nnc(S(N)(=O)=O)s1`, the result in assay [1], in assay [2], in assay [9], in [10] and in assay [12] was inactive. Further, the Potency entry in assay [3], in assay [4], in assay [5], in assay [6], in assay [7] and in assay [8] was “inactive” in each case. Besides, the Potency entry in [11], in assay [13] and in assay [14] was “inactive” in each case.
In the case of `CCCCOCCOCCOCc1cc2c(cc1CCC)OCO2`, the call in assay [1], in [2] and in assay [9] was inactive. Further, the Potency entry in assay [3], in assay [4], in [5], in [13] and in [14] was “inactive” in each case.
Regarding `CCN(CC)CC(=O)Nc1c(C)cccc1C`, the compound was called inactive in [1], in assay [2], in assay [9], in assay [10] and in assay [12]. Moreover, the Potency entry in assay [3], in assay [4], in assay [5], in assay [6], in assay [7] and in [8] was “inactive” each time. The Potency entry in assay [11], in assay [13] and in assay [14] was “inactive” each time.
In the case of `COc1ccc2c(c1OC)C(=O)O[C@@H]2[C@H]1c2c(cc3c(c2OC)OCO3)CCN1C`, the compound was classed as inactive in assay [1], in assay [2], in [9], in assay [15], in assay [10] and in assay [12]. Besides, the Potency entry in [3], in [4], in assay [6], in assay [7], in assay [11] and in [16] was “inactive” in each case. The Potency entry in assay [13] was “inactive”. In [8], the Potency was 16.5 µM (active).
Regarding `CCc1cccc(N(C)C(N)=Nc2cccc3ccccc23)c1`, the compound was called inactive in assay [1], in assay [2], in [9], in [15] and in assay [10]. Further, the Potency result in assay [3], in assay [4], in assay [6], in assay [7], in assay [8] and in [11] was “inactive” throughout. Also, the Potency entry in assay [13] and in [14] was “inactive” each time.
For `C[N+](C)(C)CCCCCCCCCC[N+](C)(C)C`, the compound was classed as inactive in [1], in assay [2], in assay [9], in [15], in [10] and in assay [12]. Also, the Potency result in [3], in assay [4], in assay [6], in [7], in assay [8] and in [11] was “inactive” in each case. The Potency result in [16], in assay [13] and in [14] was “inactive” in each case.
As for `Nc1c2c(nc3ccccc13)CCCC2O` (stereo not given), the call in [1], in [2], in assay [9] and in assay [10] was inactive. In addition, the Potency entry in assay [3], in assay [4], in assay [5], in assay [6], in assay [7] and in assay [8] was “inactive” in each case. The Potency result in assay [11], in assay [16], in [13] and in assay [14] was “inactive” each time.
For the compound `CC(=O)[C@]1(O)Cc2c(O)c3c(c(O)c2[C@@H](O[C@H]2C[C@H](N)[C@H](O)[C@H](C)O2)C1)C(=O)c1ccccc1C3=O`, the outcome in assay [1], in assay [2], in assay [9] and in assay [12] was inactive. Further, the Potency was 0.794 µM (active) in assay [3]; 1.16 µM (active) in [4]; 4.11 µM (active) in assay [5]; 16.5 µM (active) in assay [11]; 2.11 µM (active) in [13]. In addition, the Potency entry in [7] and in assay [8] was “inactive” each time.
Turning to `O=C(O)CN(CCN(CC(=O)O)CC(=O)O)CCN(CC(=O)O)CC(=O)O`, the compound was called inactive in [1], in [2], in assay [9] and in [10]. Besides, the Potency result in assay [3], in assay [4], in assay [5], in assay [6], in [7] and in assay [8] was “inactive” in each case. For the same compound, the Potency entry in [16], in assay [13] and in assay [14] was “inactive” each time.
`c1cc(CN2CCCCC2)cc(OCCCNc2nc3ccccc3s2)c1`: the compound was called inactive in assay [1], in assay [2], in assay [9], in assay [15], in assay [10] and in assay [12]. Moreover, the Potency result in [3], in assay [4], in assay [7], in [8], in assay [11] and in [16] was “inactive” each time. Also, the Potency entry in [13] is “inactive”. The Potency in assay [5] was 14.6 µM (active).
